Results as given in PubChem BioAssay AID624351 (Southern Research Specialized Biocontainment Screening …, 2012).
About 1,400 (58%) of roughly 2,400 compounds were called active. The set was probably picked from earlier hits. Some of the results follow. A number with no mark means an inactive call.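 Rule for the calls: active = inhibition of 30% or more at any tested dose; inconclusive = primary hits over the limit that were never retested; inactive = the rest.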

test: coupled detection enzyme interference, dose response, artefact control for MgcRacGAP inhibitor project, biochemical, coupled enzyme counter-screen (AID 624351); conditions: ADP Hunter coupled enzyme counter-screen, fluorescence, no MgcRacGAP; series mostly up to 80 µM; inhibition: at the top concentration;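 note: signal is the ADP detection kit reading of free GDP without any GAP enzyme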;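 for inhibition: 0% = median positive control wells and 100% = median negative control wells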

Compound | inhibition | IC50
CCN(CC)S(=O)(=O)c1ccc(N/N=C/c2ccc(O)cc2)nc1 | – | 38 µM (active)
Nc1ccc(OCc2ccco2)cc1 | – | 58.6 µM (active)
CCCCCCCCCCCCCCCC(O)C[N+](C)(C)CCO (centres undefined) | -8.37% | –
Cc1cccc(NC(=O)CCC(=O)N/N=C/c2ccc(O)cc2O)c1 | – | 72.4 µM (active)
CCCS(=O)(=O)N1CCN(Cc2ccco2)CC1 | 15.8% | –
COc1ccc2[nH]c3c(=O)n(CCCCC(=O)N4CCC(C(N)=O)CC4)c(=S)[nH]c3c2c1 | – | 53.3 µM (active)
COc1ccc(NC(=S)Nc2cccc3ccccc23)cc1OC | 27.8% | –
Oc1ccc(/C=N/Nc2cc(N3CCOCC3)nc(N3CCOCC3)n2)cc1 | – | 49.2 µM (active)
COc1cc(/C=N/NC(=O)CCn2nnc3ccccc32)ccc1O | – | 53.8 µM (active)
COc1cc(/C=N\Nc2cc(=O)n(C)c(=O)n2C)ccc1O | – | 36 µM (active)
O=C(CN1CCN(C/C=C/c2ccccc2)CC1)Nc1ccccc1C(=O)NC1CC1 | 13.6% | –
N/N=C(\Cc1cscn1)c1ccc(O)cc1O | – | 67.8 µM (active)
COc1cccc(CN2CCN(Cc3cc(OC)c(OC)c(OC)c3)CC2)c1OC | 19.4% | –
CC1CCCCN1CC(=O)Nc1ccc(N2CCCCCC2)cc1 (centres undefined) | 11.7% | –
CCN1CCN(c2ccc(N=Cc3ccccc3O)cc2)CC1 | – | 24.5 µM (active)
COc1ccc2nc(C)cc(N/N=C/c3cccc(OC)c3O)c2c1 | 25% | –
O=C(CNC(=O)c1cccs1)N/N=C/c1ccc(O)cc1O | – | 60.5 µM (active)
Cc1nc(N)sc1-c1ccccc1 | – | 80.8 µM (active)
COC(=O)C(C(=O)OC)C(C)C(C(=O)OC)C(=O)OC | 4.32% | –
COc1cccc(OC)c1OCCCN1CCOCC1 | 15.1% | –
Clc1nssc1=Nc1ccc(Br)cc1 | 15.1% | –
O=S(=O)(c1ccccc1)N1N=C(c2ccc(O)cc2)CC1c1ccco1 (centres undefined) | 21.9% | –
CC(=O)Nc1cccc(NC(=O)c2cccc(-c3ccc(O)cc3)c2)c1 | – | 59.1 µM (active)

Compound | inhibition | IC50
O=C1CCC(C2CCc3cc(O)ccc3C2)C1 (centres undefined) | – | 77.7 µM (active)
COc1cc(CNCCNC(=O)c2nonc2N)ccc1OCc1ccc(Cl)cc1 | 3.53% | –
COc1cc(/C=N/NC(=O)c2cccc([N+](=O)[O-])c2)ccc1O | – | 35.9 µM (active)
C[C@H]1CCC/C=C/[C@@H]2C[C@H](O)C[C@H]2[C@H](O)[C@H](S(=O)c2ccc(O)cc2)CC(=O)O1 (some centres undefined) | 24.2% | –
O=C1/C(=C\c2ccc(O)cc2)SC(=S)N1/N=C/c1ccc(O)cc1 | – | 72.7 µM (active)
COc1ccc(-n2c(SCC(=O)C(C)(C)C)nc3c(sc(=S)n3-c3ccccc3)c2=O)c(OC)c1 | 4.76% | –
CC1=CC(C)(C)N(C(=O)CNC2CCCC2)c2cc(C)ccc21 | 20.2% | –
CC1=NN(c2ccccc2)C(=O)/C1=C/C=C/c1ccc(N(C)C)cc1 | 2.39% | –
Cc1cc(-c2n[nH]c(=S)n2/N=C/c2ccc(Br)s2)n[nH]1 | – | 80.5 µM (active)
COc1ccc(CNCC(=O)Nc2cc(OC)cc(OC)c2)cc1 | 20.6% | –
COc1cc(/C=N/NC(=S)Nc2cccc(S(=O)(=O)N(C)C)c2)ccc1O | – | 27.7 µM (active)
NC(=S)N/N=C/c1cccc(O)c1O | – | 32.6 µM (active)
CCOC(=O)N/N=C/c1ccc(N(CC)CC)cc1O | – | 81.2 µM (active)
O=C1N=c2ccccc2=C1c1sc(Nc2ccc(O)cc2)nc1O | 20.5% | –
COc1cc(/C=N/Nc2cc(C)nc(NS(=O)(=O)c3ccccc3)n2)ccc1O | – | 41 µM (active)
O=C1/C(=C\c2ccco2)CCC/C1=C\c1ccco1 | -14% | –
O=C(CNC1CC1)Nc1cc(C(F)(F)F)ccc1Cl | 17.2% | –
COc1cc2cc(NC(C)=O)cc(NCc3ccccc3)c2cc1OC | – | 61 µM (active)
O=C(CNCc1ccc(Cl)cc1)Nc1ccc2c(c1)OCCO2 | 14.6% | –
N#Cc1ccccc1OCCCN1CCC(Cc2ccccc2)CC1 | 15.2% | –
O=c1cc(-c2ccc(O)c(O)c2)oc2cc(O)c(C3OC(CO)C(O)C(O)C3O)c(O)c12 (centres undefined) | – | 45.9 µM (active)
COc1ccc(NC(C)c2cc(Cl)ccc2O)cc1 (centres undefined) | – | 61.5 µM (active)
O=C(CNS(=O)(=O)c1ccccc1)N/N=C/c1ccc(O)cc1 | – | 61.6 µM (active)

Compound | inhibition | IC50
NS(=O)(=O)c1ccc(CCNCC(=O)N2CCC(Cc3ccccc3)CC2)cc1 | 11.3% | –
COc1cc(/C=C/C(=O)OCC(=O)N(CC(C)C)c2c(N)n(Cc3ccccc3)c(=O)[nH]c2=O)ccc1O | – | 61.2 µM (active)
O=C(Nc1ccc(N2CCCCC2)cc1)c1ccccc1 | 26.5% | –
COc1cc(CNc2ccc3[nH]c(=O)[nH]c3c2)ccc1OCc1c(F)cccc1Cl | 6.31% | –
CCN1CCN(CC(=O)N/N=C/c2cc(Br)cs2)CC1 | 22.6% | –
O=C(O)c1c2c(nc3ccccc13)/C(=C/c1ccc(O)cc1)CCC2 | – | 60.2 µM (active)
CC(C)(c1ccccc1)c1ccc(OCC(O)CNC2CCN(Cc3ccccc3)CC2)cc1 (centres undefined) | 27.9% | –
O=C1C(SCCO)=C(SCCO)C(=O)c2ccccc21 | -5.33% | –
CC(=O)N1CCN(c2ccc(NCc3ccc4c(c3)OCO4)cc2)CC1 | – | 9.9 µM (active)
COc1cc(/C=N/NC(=O)CCc2ccccc2)ccc1O | – | 29.9 µM (active)
O=C(c1ccc(Cl)c(S(=O)(=O)N2CCCCCC2)c1)N1CCN(c2ccc(O)cc2)CC1 | – | 34.3 µM (active)
CC(=O)Nc1ccc(OC(=O)c2cc3ccccc3oc2=O)cc1 | 13.8% | –
CCN(CC)Cc1cc(Nc2c3ccccc3nc3c4ccccc4n(C)c23)cc(CN(CC)CC)c1O | – | 20.9 µM (active)
C=CCOc1ccc(C=NNc2ccc(S(=O)(=O)Nc3ccccc3C(=O)O)cc2[N+](=O)[O-])cc1OC | 4.51% | –
CC(=O)N1CCN(c2ccc(N)cc2)CC1 | – | 13.5 µM (active)
O=C(/C=C/c1ccc(O)c(O)c1)c1ccc(S(=O)(=O)N2CCCCCC2)cc1 | 29.4% | –
O=C1c2c([N+](=O)[O-])cc([N+](=O)[O-])cc2S(=O)N1Cc1ccccc1 (centres undefined) | 2.81% | –
OCCN1CCN(C(=S)Nc2cccc(C(F)(F)F)c2)CC1 | 18.4% | –
Cc1cccc2sc(NNC(=O)c3cc(=O)c4ccccc4o3)nc12 | – | 64.9 µM (active)
Cc1cccc(C)c1OCCCCN1CCNCC1 | 22.1% | –
c1coc(CSSCc2ccco2)c1 | 0.48% | –
S=c1[nH]nc(-c2cccs2)n1/N=C/c1cccs1 | – | 59.7 µM (active)
COc1ccccc1C1Nc2cccc3cccc(c23)N1 | – | 51.6 µM (active)

Compound | inhibition | IC50
c1ccc(-c2ccccc2OCCN2CCOCC2)cc1 | 21.1% | –
CCN(CC)c1ccc(NC(=O)C2CCCC2)cc1 | – | 76.8 µM (active)
S=c1[nH]nc2sc3ccccc3n12 | – | 32.3 µM (active)
O=C(CSc1nnc(C2CC2)n1C1CC1)N1CCN(c2ccc(O)cc2)CC1 | – | 45.6 µM (active)
CCN1CCN(CCOc2ccccc2OCc2ccccc2)CC1 | 21.5% | –
CN(C)c1ccc(O)c2c1CC1CC3[C@@H](N(C)C)C(=O)C(C(N)=O)=C(O)[C@]3(O)C(=O)C1=C2O (some centres undefined) | -7.5% | –
COc1cc(/C=C/C(=O)OCC(=O)NC(=O)NC(C)C)ccc1O | – | 42.8 µM (active)
O=c1[nH]c(/C=C\c2ccc(O)cc2)nc(O)c1[N+](=O)[O-] | – | 43.4 µM (active)
COc1ccc(C2NC(=O)C(C#N)=C(S)N2c2ccccc2)cc1OC (centres undefined) | 1.58% | –
CC[n+]1ccc(/C=C/c2ccc(N(C)C)cc2)c2ccccc21 | – | 47 µM (active)
N#C/C(=C\c1cccnc1)C(=O)Nc1cccc2ccccc12 | 2.82% | –
CCOC(=O)CSc1nc(N)c(C(=O)Nc2ccc(N(C)C)cc2)s1 | – | 32.8 µM (active)
COc1cc(/C=N/Nc2nc(C)cc(C)n2)ccc1O | – | 60.7 µM (active)
CCOC(=O)C1CCN(Cc2ccc(-c3ccccc3)cc2)CC1 | 9.78% | –
Cc1c(N=C2C=C(Br)C(=O)C(Br)=C2)c(=O)n(-c2ccccc2)n1C | – | 24.2 µM (active)
COc1cc2nc(N3CCNCC3)nc(N)c2cc1OC | 6.38% | –
COc1ccc(NCCC(O)c2ccc(Cl)cc2)cc1 (centres undefined) | – | 28 µM (active)
COc1ccc(C2NC(=O)C(C#N)=C(S)N2c2ccc(C)cc2)cc1OC (centres undefined) | 3.19% | –
ON=C1c2ccccc2-c2ccc(O)cc21 | – | 36.5 µM (active)
COc1cc(N2C(=O)C=CC2=O)ccc1N1C(=O)C=CC1=O | 3.9% | –
CCC(=O)Nc1ccc(Nc2ccccc2)cc1 | – | 55.9 µM (active)
Cc1ccc(-c2ccc(/C=C3\C(=O)ON=C3c3ccccc3)o2)c([N+](=O)[O-])c1 | 3.06% | –
CCCCNc1nc(=S)[nH]c2cc(OC)c(OC)cc12 | – | 68.9 µM (active)

Compound | inhibition | IC50
C=CCc1cc(Cl)ccc1OCCn1ccnc1 | -0.57% | –
Cc1[nH]nc(-c2ccc(O)cc2O)c1Oc1ccccc1 | – | 34.3 µM (active)
C=CCOc1ccccc1CN1CCCN(C)CC1 | 15.9% | –
CC1CCCC(N2CCN(C(=O)c3ccc([N+](=O)[O-])cc3)CC2)C1 (centres undefined) | -14.3% | –
Oc1ccc(/C=N/Nc2ccc(C(F)(F)F)cn2)c(O)c1 | – | 34.8 µM (active)
Cc1nc(Cl)cc(N/N=C/c2ccc(O)cc2O)n1 | – | 17.3 µM (active)
CNC(=S)Nc1ccc(Nc2ccccc2)cc1 | – | 71.8 µM (active)
COc1cc2c[n+](C)c3c4ccccc4ccc3c2cc1OC | 13% | –
CCN(CC)c1ccc(C(=C2C=CC(=[N+](CC)CC)C=C2)c2ccccc2)cc1 | 4.2% | –
CCN(CC)c1ccc(/C=N/N2CCOCC2)c(O)c1 | – | 63.7 µM (active)
CCN(CC)CCOCCOc1ccc(Cl)c2ccccc12 | 15% | –
COc1ccccc1N1CCN(CCCOc2ccc(F)cc2)CC1 | 19.5% | –
O=C(Cn1c(C(=O)NCC2CCCO2)cc2sccc21)c1ccccc1 (centres undefined) | – | 81.6 µM (active)
COc1ccc(Cn2nnnc2C(c2cccnc2)N2CCN(c3ccc(O)cc3)CC2)cc1 (centres undefined) | – | 50.3 µM (active)
Cc1sc2ncnc(N/N=C/c3ccc(O)cc3)c2c1C | – | 48.3 µM (active)
Cc1sc2c3ccsc3ccc2[n+]1C | 0.2% | –
O=[N+]([O-])c1ccc(Oc2cccc3cccnc23)c([N+](=O)[O-])c1 | 8.96% | –
COc1cc(OC)c(OC)cc1/C=N/N(C)c1ccccc1 | – | 56.4 µM (active)
Cc1cc(C)c(S(=O)(=O)Nc2ccc(N(C)C)cc2)c(C)c1-n1cnnn1 | – | 44.4 µM (active)
CCOC(=O)c1[nH]c2ccccc2c1NC(=S)Nc1cc(C)ccc1C | – | 39.4 µM (active)
CCOc1cccc2cc(C(=O)Oc3ccc(OC)cc3)c(=O)oc12 | 20.3% | –
Oc1ccc(NCc2ccccc2OCc2ccccc2F)cc1 | -18.7% | –
